About 1,000 (0.29%) of roughly 340,000 compounds were called active. Cut-off read from the data, not from the text of the source: inconclusive = inhibition above about 29% without an active follow-up result; inactive = below that. Not all results are given here. Measured potencies and affinities stand elsewhere.
Biological target: Genome polyprotein (Dengue virus type 2 (strain 16681-PDK53)) (UniProt P29991)
Assay: flavivirus cap methylation enzyme inhibition – biochemical, confirmation dose response, primary screen (AID 588689)
Settings: Dengue-2 NS5 methyltransferase capping enzyme assay, at 25 µM, stronger effect = higher value
[1] = measured here: pilot screen replicate inhibition

Compound	inhibition	inhibition [1] [%]
CC1(C(=O)N2CCN(c3ccc([N+](=O)[O-])cc3)CC2)CC1(Cl)Cl (stereo not given)	-2.36% (inactive)	
CN(CC(=O)Nc1ccc(F)cc1)C(=O)CSc1nccn1C	7.2% (inactive)	
Cn1nc(C(=O)NCc2cccc(Cl)c2)c2c1-c1ccccc1S(=O)(=O)C2	5.32% (inactive)	
COc1cccc(C(=S)N2CCOCC2)c1OS(=O)(=O)c1ccc(Cl)cc1	1.61% (inactive)	
CC(C)Cc1ccc(C(C)NC(=O)Cc2ccc(S(=O)(=O)N3CCOCC3)s2)cc1 (stereo not given)	-1.45% (inactive)	
O=C(Nc1ccccc1[N+](=O)[O-])c1cccc(N2C(=O)CCC2=O)c1	-7.81% (inactive)	
O=C(O)c1cnc(-c2ccccc2)nc1C(F)(F)F	-8.19% (inactive)	
COC(=O)Nc1nc(-c2ccccc2)c(C(=O)c2ccccc2)s1	-4.12% (inactive)	
COc1cccc(-c2ccc3ncnc(NCc4cccc(C)c4)c3c2)c1	-0.8% (inactive)	
COc1ccc(CNC(=O)/C=C/c2cc3c(cc2Br)OCO3)cc1	-8.34% (inactive)	
COc1cc(C(=O)O)c2c(c1C)OC(=O)c1c(C)cc(O)c(C=O)c1O2	0.72% (inactive)	
COc1cc(/C=C2\OC(=O)c3c(OC)cccc32)ccc1O	-20.1% (inactive)	
O=C(O)C1C2CCC(O2)C1C(=O)Nc1ccc(Br)cc1F (stereo not given)	-6.36% (inactive)	
C=CCC[C@@H](Cc1ccc(F)cc1)C(=O)OC[C@@H](Cc1ccccc1)NC(=O)[C@@H](CC=C)CC(=O)N[C@@H](CO)Cc1ccccc1	-4.81% (inactive)	
N=C1/C(=C/c2cccs2)C(=O)N=C2SN=C(SCc3ccccc3)N12	-11.6% (inactive)	
CC(C)CSC1=NSC2=NC(=O)/C(=C\c3cccs3)C(=N)N12	24.3% (inactive)	
CCCCCCCCCCNC(=O)CCn1[nH]c(=O)c2ccccc2c1=O	-4.1% (inactive)	
Cc1cccc(C)c1OCCn1nnc2ccccc21	1.31% (inactive)	-3.03
COc1cc(/C=C2/C(=O)N(c3ccc(C(=O)O)cc3)N=C2C)cc(OC)c1O	-28.1% (inactive)	
COc1ccc(/C=C2\N=C(C)N(c3ccc(C(=O)O)cc3)C2=O)cc1OC	-13.8% (inactive)	

Compound	inhibition	inhibition [1] [%]
COc1cc(/C=C2\C(=O)N(CCC#N)N=C2C)ccc1OCC(=O)Nc1ccccc1	27.7% (inactive)	
COc1cc(/C=C2/C(=O)N(c3cccc(Br)c3)N=C2C)cc(OC)c1O	-25.2% (inactive)	
Cc1ccccc1NC(=O)Cn1nnc(S(=O)(=O)c2ccc(C(C)(C)C)cc2)c1N	-3.62% (inactive)	
NC(=O)N/N=C/c1ccc(-c2cccc(C(F)(F)F)c2)o1	-7.73% (inactive)	
Fc1cccc(/C=C2\CCCC3=C2NC(=S)NC3c2cccc(F)c2)c1 (stereo not given)	3.88% (inactive)	
Cc1ccc(SC2=C(Sc3ccc(C)cc3)C(=O)c3ccccc3C2=O)cc1	22.2% (inactive)	
COC1=C(Nc2ccc(C)cc2)C(=O)c2ccccc2C1=O	1.28% (inactive)	
COc1ccc(CN2CC(C(=O)NCCN3CCOCC3)CC2=O)cc1 (stereo not given)	0.54% (inactive)	
O=C(CN1C(=O)COc2ccc(Cl)cc21)N1CCc2ccccc21	-2.43% (inactive)	
Cc1cc(C)n(-c2nc3ccccc3c(=O)n2OCC#N)n1	-1.94% (inactive)	
CC(=O)Oc1ccc(N(C(C)=O)S(=O)(=O)c2ccc(C)cc2)c2ccccc12	-8.55% (inactive)	
CC(=O)Oc1ccc(N(C(C)=O)S(=O)(=O)c2ccccc2)c2ccccc12	6.04% (inactive)	
O=C(NCCCn1ccnc1)c1ccc(Cl)s1	-4.6% (inactive)	
O=S(=O)(O)c1ccc(N=Nc2ccccc2)cc1	-9.54% (inactive)	
O=S(=O)(Nc1ccc(N=Nc2ccc(O)c3ccccc23)cc1)c1ccccc1	6.54% (inactive)	
O=C(C[n+]1ccc(C(=O)c2ccccc2)cc1)Nc1ccccc1OC(F)F	-15.9% (inactive)	
O=P(C(=S)Nc1ccccc1Cl)(c1ccccc1)c1ccccc1	-1.15% (inactive)	
O=C(Nc1ccccc1)c1ccccc1NS(=O)(=O)c1ccc(Cl)s1	10.3% (inactive)	
Cc1ccc(NC(=O)c2ccccc2NS(=O)(=O)c2ccc(Cl)s2)cc1	-0.66% (inactive)	
COC(=O)[C@]1(C)N[C@H](CN(C)S(=O)(=O)c2ccc(OC)cc2)[C@@H]2C(=O)N(C)C(=O)[C@@H]21	-4.63% (inactive)	-0.915

Compound	inhibition	inhibition [1] [%]
Cc1ccc(S(=O)(=O)N2CCOCC2)cc1C(=O)NC1CCCC(C)C1C (stereo not given)	1.47% (inactive)	
CCCC1=C([O-])C2N=CC=CC2=[N+](c2ccccn2)C1=O (stereo not given)	-1.93% (inactive)	
O=C1c2ccccc2C(O)N1c1ccc(Cl)cc1 (stereo not given)	-2.08% (inactive)	
COC(=O)C1OC2(OC1C(=O)OC)c1ccccc1-c1ccccc12 (stereo not given)	-6.04% (inactive)	
CC(C)(Oc1ccc(Cl)cc1)C(=O)NC1CCSC1=O (stereo not given)	-4.81% (inactive)	
CCOC(=O)N1CCC(NC(=S)Nc2ccc3nc(N4CCN(CC)CC4)cc(C)c3c2)CC1	-6.96% (inactive)	
COc1ccc(-c2cc(C(=O)NCCN3CCOCC3)c3ccccc3n2)c(OC)c1	-2.05% (inactive)	
Cc1cccc(N(CC(=O)O)CC(=O)O)c1	0.96% (inactive)	
CSC(=CC(=O)c1ccccc1)SC	-2.05% (inactive)	
COc1cccc(C(=O)C(C#N)=C(SC)SC)c1	12.4% (inactive)	
Cc1c(C(=O)Nc2cccc([N+](=O)[O-])c2)sc2ncn(CC(=O)N3CCOCC3)c(=O)c12	-4.39% (inactive)	
Cc1nc2ccc(Br)cc2c(-c2ccccc2)c1C(=O)O	1.96% (inactive)	
Cc1cccc(Nc2nnc(SCC(=O)NC3CCCc4ccccc43)s2)c1C (stereo not given)	-1.45% (inactive)	
CSc1ccc(-c2sc(Nc3ccccc3)n[n+]2-c2ccccc2)cc1	-11.6% (inactive)	
CC(=O)Nc1ccc(-c2sc(Nc3cccc4ccccc34)n[n+]2-c2ccccc2)cc1	-7.03% (inactive)	
CCOC(=O)c1cnc2c(C)c(Cl)ccc2c1N1CCN(CC)CC1	-10.3% (inactive)	
Cc1[nH]c2ccccc2c1-c1nc2ccccc2[nH]c1=O	-8.14% (inactive)	
Cc1[nH]c2ccccc2c1-c1nc2ccccc2[nH]1	-3.22% (inactive)	

— PubChem BioAssay AID588689 (Southern Research Specialized Biocontainment Screening …, 2011)
